Reference: PubChem BioAssay (NCATS)
Records with an inconclusive call do not appear. The source made the active and inactive calls. The call rests on the fitted dose curve; in most records, active means well fitted cell-killing curve with a large enough effect; inconclusive means small, poorly fitted or top-dose-only effect, or effect the other way; inactive means no such curve, though single readings can be large or run the other way.

experiment: Quantitative High-Throughput drug screen in 47 multiple myeloma cell lines against the NCATS MIPE library collection: XG6_PLB cell viability assay (AID 1919865); settings: XG6 myeloma viability, CellTiter-Glo ATP luminescence, 48 h; series mostly up to 45.8 µM; viability (% of control): at the top concentration; further: nearly all actives have a fitted effect of over 40% in size
Excerpt: PI: Beverly A. Mock Ph.D.
Laboratory of Cancer Biology and Genetics,
Center for Cancer Research, National Cancer Institute,
National Institute of Health, Bethesda, Maryland
Drug resistance and disease progression are common in multiple myeloma (MM) patients, underscoring the need for new therapeutic combinations. […] We hypothesized that effective combinations would reduce MYC expression and enhance p16 activity. […] These preclinical data identify potentially useful drug combinations for evaluation in drug-resistant MM and reveal potential mechanisms of combined drug sensitivity.
Described herein is the primary MIPE qHTS used to cherrypick compounds. Validated compounds were then further tested for potential synergistic activiy.
[1] Peat TJ, Gaikwad SM, Dubois W, Gyabaah-Kessie N, Zhang S, Gorjifard S, Phyo Z, Andres M, Hughitt VK, Simpson RM, Miller MA, Girvin AT, Taylor A, Williams D, D'Antonio N, Zhang Y, Rajagopalan A, Flietner E, Wilson K, Zhang X, Shinn P, Klumpp-Thomas C, McKnight C, Itkin Z, Chen L, Kazandijian D, Zhang J, Michalowski AM, Simmons JK, Keats J, Thomas CJ, Mock BA. Drug combinations identified by high-throughput screening promote cell cycle transition and upregulate Smad pathways in myeloma. Cancer Lett. 2023 Aug 1;568:216284. doi: 10.1016/j.canlet.2023.216284. Epub 2023 Jun 24. PMID: 37356470; PMCID: PMC10408729.
SEQUENCE No. (e.g., 1, 2, 3, etc.); […] (e.g., Cells, Incubation, Reagent, etc.); VALUE and DESCRIPTION.
1; Cells; 5 uL; white, solid bottom 1536-well Greiner assay plate.
2; Compounds; 23 nL; Kalypsis pin tool (Wako USA) equipped with a 1536-well pin head to transfer to the assay plates.
3; Incubation; 48 hours; 37C incubation.
4; Reagent;5uL; CellTiter Glo (Promega).
5; Detector; 425V; Luminescence; Viewlux PerkinElmer.
NOTES (numbers refer to Sequence numbers above)
1. The cell-based screening methods employed in this study were like those previously published. Briefly, the corresponding myeloma cell lines were screened in 1,536-well plates with 500 cells, 5-uL per well for inhibition of cell viability (assessed by measuring ATP levels with CellTiterGlo).
2. NCATS MIPE 4.0 library of approved and investigational drugs were added using the Kalypsis pin tool. Wells treated with DMSO only for 100% viability and media only for 0% viability were used as controls.
3. The assay plates were covered and incubated for 48 hours in a 37C, 5% CO2 incubator with controlled humidity.
4. After 48 hours, CellTilter-GloTM luminescent substrate mix (Promega) reagent was added to the assay plate and plates we incubated for 5 min at room temperature.
5. Signal was measured as median relative luminescence units on a ViewLux (PerkinElmer) multiplate reader.
[1] Heske CM, Davis MI, Baumgart JT, Wilson K, Gormally MV, Chen L, Zhang X, Ceribelli M, Duveau DY, Guha R, Ferrer M, Arnaldez FI, Ji J, Tran HL, Zhang Y, Mendoza A, Helman LJ, Thomas CJ. Matrix Screen Identifies Synergistic Combination of PARP Inhibitors and Nicotinamide Phosphoribosyltransferase (NAMPT) Inhibitors in Ewing Sarcoma. Clin Cancer Res. 2017 Dec 1;23(23):7301-7311. doi: 10.1158/1078-0432.CCR-17-1121. Epub 2017 Sep 12. PMID: 28899971; PMCID: PMC6636827.
Potency means the concentration at half of the fitted maximal effect.

Compound | Potency | viability (% of control)
O=C(O)c1ccc(-n2nc(-c3ccccc3O)nc2-c2ccccc2O)cc1 | 20.9 µM (active) | –
Nc1[nH]c(=O)ncc1F | 26.4 µM (active) | –
O=C(O)c1cc(=O)[nH]c(=O)[nH]1 | – | 135% (inactive)
COc1ccc(C(=O)CC(=O)c2ccc(C(C)(C)C)cc2)cc1 | 0.743 µM (active) | –
CCn1cc(C(=O)O)c(=O)c2cc(F)c(N3CCNCC3)cc21 | – | 126% (inactive)
Nc1ccc(S(=O)(=O)Nc2ccccn2)cc1 | – | 100% (inactive)
CCOC(=O)[C@H](CCc1ccccc1)N[C@H]1CS[C@H](c2cccs2)CN(CC(=O)O)C1=O | 2.35 µM (active) | –
CNCC[C@H](Oc1cccc2ccccc12)c1cccs1 | 0.59 µM (active) | –
CC(=O)CC(c1ccccc1)c1c(O)c2ccccc2oc1=O (stereo not given) | – | 121% (inactive)
CNNCc1ccc(C(=O)NC(C)C)cc1 | – | 141% (inactive)
COC(=O)Nc1nc2ccc(C(=O)c3ccccc3)cc2[nH]1 | 0.418 µM (active) | –
COc1nc(N)nc2c1ncn2[C@@H]1O[C@H](CO)[C@@H](O)[C@@H]1O | – | 115% (inactive)
CS(=O)(=O)c1ccc([C@@H](O)[C@@H](CO)NC(=O)C(Cl)Cl)cc1 | 18.7 µM (active) | –
O=C(O)c1cn(C2CC2)c2cc(N3CCNCC3)c(F)cc2c1=O | – | 127% (inactive)
CC(C)NCC(O)c1ccc(NS(C)(=O)=O)cc1 (stereo not given) | – | 124% (inactive)
C[C@]12C=CC(=O)C=C1CC[C@@H]1[C@@H]2C(=O)C[C@@]2(C)[C@H]1CC[C@]2(O)C(=O)CO | – | 133% [at 23.2 µM] (inactive)
CC(=O)Oc1ccccc1C(=O)Nc1ncc([N+](=O)[O-])s1 | 24.1 µM (active) | –
N[C@@H](C(=O)N[C@@H]1C(=O)N2C(C(=O)O)=C(Cl)CS[C@H]12)c1ccccc1 | – | 96.2% (inactive)
CCOC(=O)c1ccc(OC(=O)CCCCCN=C(N)N)cc1 | – | 81.1% (inactive)
C[C@@H](NCCCc1cccc(C(F)(F)F)c1)c1cccc2ccccc12 | – | 118% (inactive)

Compound | Potency | viability (% of control)
NC(=O)N1c2ccccc2CC(=O)c2ccccc21 | – | 104% (inactive)
O=C(NCC1CN(c2ccc(N3CCOCC3=O)cc2)C(=O)O1)c1ccc(Cl)s1 (stereo not given) | – | 93.9% (inactive)
CCOC(=O)[C@H](CCc1ccccc1)N[C@H]1CCc2ccccc2N(CC(=O)O)C1=O | 14.8 µM (active) | –
CN(C)CCc1c[nH]c2ccc(C[C@H]3COC(=O)N3)cc12 | 3.32 µM (active) | –
O=NN(CCCl)C(=O)NC1CCCCC1 | – | 99.8% (inactive)
COCCCOc1cc(C[C@@H](C[C@H](N)[C@@H](O)C[C@H](C(=O)NCC(C)(C)C(N)=O)C(C)C)C(C)C)ccc1OC | – | 103% (inactive)
CC1=C(C(=O)O)N2C(=O)[C@@H](NC(=O)C(N)c3ccccc3)[C@H]2SC1 (stereo not given in full) | – | 110% (inactive)
COc1c(N2CCNC(C)C2)c(F)cc2c(=O)c(C(=O)O)cn(C3CC3)c12 (stereo not given) | – | 97.8% (inactive)
CC(C)(C)NC(=O)[C@H]1CC[C@H]2[C@@H]3CC[C@H]4NC(=O)C=C[C@]4(C)[C@H]3CC[C@]12C | 0.132 µM (active) | –
NC(=O)c1ccc2[nH]ccc2c1 | – | 96.6% (inactive)
Cc1ncc([N+](=O)[O-])n1CCO | – | 146% (inactive)
CO[C@@H]1[C@@H](OC(N)=O)[C@@H](O)[C@H](Oc2ccc3c(O)c(NC(=O)c4ccc(O)c(CC=C(C)C)c4)c(=O)oc3c2C)OC1(C)C | 6.62 µM (active) | –
O=S(=O)(c1cccc2cnccc12)N1CCCNCC1 | 20.9 µM (active) | –
CC1(C)[C@H](C(=O)O)N2C(=O)C[C@H]2S1(=O)=O | – | 117% (inactive)
COC(c1ccccc1)(c1ccccc1)[C@H](Oc1nc(C)cc(C)n1)C(=O)O | – | 124% (inactive)
COc1ccc2c(c1)c(CC(=O)OCC(=O)O)c(C)n2C(=O)c1ccc(Cl)cc1 | – | 120% (inactive)
Oc1c(Cl)cc(Cl)c2cccnc12 | 4.69 µM (active) | –
CN(C)c1ccc(C(=C2C=CC(=[N+](C)C)C=C2)c2ccc(N(C)C)cc2)cc1 | 0.0833 µM (active) | –
CC(C)C[C@H](NC(=O)[C@H](CCc1ccccc1)NC(=O)CN1CCOCC1)C(=O)N[C@@H](Cc1ccccc1)C(=O)N[C@@H](CC(C)C)C(=O)[C@@]1(C)CO1 | 0.001 µM (active) | –
CN(Cc1cc(Br)cc(Br)c1N)C1CCCCC1 | – | 93.5% (inactive)
